Records with an inconclusive call do not appear. The source made the active and inactive calls. The calls were made as follows, unless noted: active = hit-call score of the fitted dose curve at least 0.9, where 1 is the maximum; inconclusive = response in the unintended direction; inactive = score below 0.9.
read-out: xenobiotic metabolism (CYP2C9), CYP2C9 (gene 1559); assay: CLD_CYP2C9_48hr: CellzDirect (CLD) Gene Expression Assay for xenobiotic metabolism (CYP1A2) at 48 hours (AID 2283701; active = hit-call score of the fitted dose curve at least 0.9, where 1 is the maximum; inactive = score below 0.9)
Summary of the method: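 Primary human hepatocytes (two donor preparations) dosed daily for two days with test chemicals, 0.2% DMSO vehicle; harvested at 48 h. mRNA induction quantified by qNPA chemiluminescence, fitted for gain of signal against DMSO baseline; cytotoxicity annotated from phase-contrast morphology.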

Sequence of Broad substrate specificity ATP-binding cassette transporter ABCG2 (Homo sapiens) (Q9UNQ0 whole entry, looked up): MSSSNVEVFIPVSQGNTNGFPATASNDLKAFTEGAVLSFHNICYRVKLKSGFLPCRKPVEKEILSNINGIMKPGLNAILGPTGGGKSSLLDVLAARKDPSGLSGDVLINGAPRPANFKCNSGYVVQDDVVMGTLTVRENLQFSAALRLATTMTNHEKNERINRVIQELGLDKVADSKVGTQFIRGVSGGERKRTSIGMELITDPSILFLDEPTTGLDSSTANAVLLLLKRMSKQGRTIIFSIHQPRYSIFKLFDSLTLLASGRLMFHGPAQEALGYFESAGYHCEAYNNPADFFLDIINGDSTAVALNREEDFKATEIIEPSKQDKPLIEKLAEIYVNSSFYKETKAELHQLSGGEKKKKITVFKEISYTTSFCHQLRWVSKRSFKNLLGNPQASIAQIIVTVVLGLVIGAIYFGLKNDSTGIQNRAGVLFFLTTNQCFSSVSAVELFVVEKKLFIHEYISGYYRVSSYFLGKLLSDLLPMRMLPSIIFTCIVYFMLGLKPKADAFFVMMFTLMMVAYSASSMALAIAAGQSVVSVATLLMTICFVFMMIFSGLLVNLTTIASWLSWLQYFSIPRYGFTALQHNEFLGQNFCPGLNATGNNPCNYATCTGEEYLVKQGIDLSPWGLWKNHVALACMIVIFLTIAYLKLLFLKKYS

Structure (SMILES) | AC50
C[N+]1(C)CCCCC1 | 0.0004 µM (active)
CCNc1nc(Cl)nc(NC(C)(C)C#N)n1 | 0.0364 µM (active)
CC(C1CC1)C(O)(Cn1cncn1)c1ccc(Cl)cc1 (stereo unspecified) | 0.0911 µM (active)

read-out: xenobiotic metabolism (CYP1A2), CYP1A2 (gene 1544); assay: CLD_CYP1A2_48hr: CellzDirect (CLD) Gene Expression Assay for xenobiotic metabolism (CYP1A2) at 48 hours (AID 2283703)
Summary of the method: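 Primary human hepatocytes from two donor preparations were dosed daily for two days at multiple concentrations in 0.2% DMSO vehicle. CYP1A2 mRNA was measured at 48 hours by chemiluminescent quantitative nuclease protection assay, with gain of signal fitted versus DMSO and cytotoxicity annotated from morphology.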

Structure (SMILES) | AC50 | outcome
O=[N+]([O-])c1cc(C(F)(F)F)c(Cl)c([N+](=O)[O-])c1Nc1ncc(C(F)(F)F)cc1Cl | 0.499 µM (active) | –
Cc1ccn2nc(S(=O)(=O)Nc3c(F)cccc3F)nc2n1 | – | inactive
Nc1c(Cl)cc([N+](=O)[O-])cc1Cl | 4.29 µM (active) | –
CCCCSP(=O)(SCCCC)SCCCC | 3.04 µM (active) | –
CCOP(=O)(OCC)Oc1cc(C)nc(C(C)C)n1 | 11.6 µM (active) | –
CC(=NC#N)N(C)Cc1ccc(Cl)nc1 | – | inactive
CCOP(=S)(Oc1cnc(C(C)(C)C)nc1)OC(C)C (stereo unspecified) | 2.68 µM (active) | –
COc1cc(OC)nc(Sc2cccc(Cl)c2C(=O)O)n1 | – | inactive
C#CC(C)(C)NC(=O)c1cc(Cl)cc(Cl)c1 | 0.348 µM (active) | –
CCCCN(CC)c1c([N+](=O)[O-])cc(C(F)(F)F)cc1[N+](=O)[O-] | 5.9 µM (active) | –
CCCCOC(=O)c1ccccc1C(=O)O | – | inactive
CN1COCN(Cc2cnc(Cl)s2)C1=N[N+](=O)[O-] | – | inactive
CCCSP(=O)(OCC)Oc1ccc(Br)cc1Cl (stereo unspecified) | 4.26 µM (active) | –
CC(C)[C@H](C(=O)O[C@H](C#N)c1cccc(Oc2ccccc2)c1)c1ccc(Cl)cc1 | 20 µM (active) | –
CCOP(=S)(OCC)SCCSCC | 7.27 µM (active) | –
CCCCOC(=O)[C@@H](C)Oc1ccc(Oc2ccc(C#N)cc2F)cc1 | – | inactive
CN(C)NC(=O)CCC(=O)O | – | inactive
CNC(=O)Oc1cccc2c1OC(C)(C)O2 | – | inactive
C[N+]1(C)CCCCC1 | – | inactive
CCNc1nc(Cl)nc(NC(C)(C)C#N)n1 | – | inactive
CCCOc1nn(C(=O)NS(=O)(=O)c2ccccc2C(=O)OC)c(=O)n1C | – | inactive
COP(=O)(OC)OC(Br)C(Cl)(Cl)Br (stereo unspecified) | – | inactive
CC(C1CC1)C(O)(Cn1cncn1)c1ccc(Cl)cc1 (stereo unspecified) | 5.01 µM (active) | –
CCOP(=S)(OCC)Oc1ccc2c(C)c(Cl)c(=O)oc2c1 | 0.414 µM (active) | –
FC(F)C(F)(F)OCC(Cn1cncn1)c1ccc(Cl)cc1Cl (stereo unspecified) | 1.27 µM (active) | –
CCOP(=O)(NC(C)C)Oc1ccc(SC)c(C)c1 (stereo unspecified) | 5.87 µM (active) | –
COP(=O)(NC(C)=O)SC (stereo unspecified) | – | inactive
Cc1nn(-c2cc(NS(C)(=O)=O)c(Cl)cc2Cl)c(=O)n1C(F)F | – | inactive
CN(C)[C@@H]1C(=O)C(C(N)=O)=C(O)[C@@]2(O)C(=O)C3=C(O)c4c(O)cccc4[C@@](C)(O)[C@H]3[C@H](O)[C@@H]12 | – | inactive
COc1cccc(C(=O)NN(C(=O)c2cc(C)cc(C)c2)C(C)(C)C)c1C | 20 µM (active) | –

read-out: Broad substrate specificity ATP-binding cassette transporter ABCG2 (Homo sapiens) (UniProt Q9UNQ0); assay: CLD_ABCG2_48hr: CellzDirect (CLD) Gene Expression Assay for ABC Transporter (ABCG2) at 48 hours (AID 2283704)
Summary of the method: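 Primary human hepatocytes from two donors, dosed daily for 2 days, 0.2% DMSO vehicle, several concentrations. ABCG2 mRNA at 48 h by qNPA chemiluminescence, gain fitted versus DMSO; cytotoxicity flagged by morphology.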

Structure (SMILES) | outcome
CCOP(=S)(Oc1cnc(C(C)(C)C)nc1)OC(C)C (stereo unspecified) | inactive
CCCSP(=O)(OCC)Oc1ccc(Br)cc1Cl (stereo unspecified) | inactive
CCCOc1nn(C(=O)NS(=O)(=O)c2ccccc2C(=O)OC)c(=O)n1C | inactive

read-out: xenobiotic metabolism (CYP1A1), CYP1A1 (gene 1543); assay: CLD_CYP1A1_48hr: CellzDirect (CLD) Gene Expression Assay for xenobiotic metabolism (CYP1A1) at 48 hours (AID 2283705)
Summary of the method: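 Primary human hepatocytes from two donors dosed daily for two days at multiple concentrations, 0.2% DMSO vehicle; CYP1A1 mRNA induction at 48 h by qNPA chemiluminescence. Cytotoxicity noted by phase-contrast morphology.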

Structure (SMILES) | outcome | AC50
CCOP(=O)(OCC)Oc1cc(C)nc(C(C)C)n1 | inactive | –
CCCCN(CC)c1c([N+](=O)[O-])cc(C(F)(F)F)cc1[N+](=O)[O-] | – | 20 µM (active)
CCCCOC(=O)[C@@H](C)Oc1ccc(Oc2ccc(C#N)cc2F)cc1 | inactive | –
CC(C)=CC1C(C(=O)OCN2C(=O)C3=C(CCCC3)C2=O)C1(C)C (stereo unspecified) | inactive | –
CN(C)[C@@H]1C(=O)C(C(N)=O)=C(O)[C@@]2(O)C(=O)C3=C(O)c4c(O)cccc4[C@@](C)(O)[C@H]3[C@H](O)[C@@H]12 | inactive | –
COc1cccc(C(=O)NN(C(=O)c2cc(C)cc(C)c2)C(C)(C)C)c1C | – | 10.1 µM (active)

read-out: organic anion transporter (SLCO1B1), SLCO1B1 (gene 10599); assay: CLD_SLCO1B1_48hr: CellzDirect (CLD) Gene Expression Assay for organic anion transporter (SLCO1B1) at 48 hours (AID 2283707)
Summary of the method: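 Primary human hepatocytes from two donor preparations dosed daily for two days with multiple concentrations, 0.2% DMSO vehicle. SLCO1B1 mRNA at 48 h by quantitative nuclease protection assay, chemiluminescence; gain-of-signal fitted versus DMSO.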

Structure (SMILES) | outcome
Cc1ccn2nc(S(=O)(=O)Nc3c(F)cccc3F)nc2n1 | inactive
Nc1c(Cl)cc([N+](=O)[O-])cc1Cl | inactive
CCCCSP(=O)(SCCCC)SCCCC | inactive
CCOP(=O)(OCC)Oc1cc(C)nc(C(C)C)n1 | inactive
CC(=NC#N)N(C)Cc1ccc(Cl)nc1 | inactive
COc1cc(OC)nc(Sc2cccc(Cl)c2C(=O)O)n1 | inactive
O=C(O)c1cc(Oc2ccc(C(F)(F)F)cc2Cl)ccc1[N+](=O)[O-] | inactive
CC(COc1ccc(Oc2ccccc2)cc1)Oc1ccccn1 (stereo unspecified) | inactive
CCCCN(CC)c1c([N+](=O)[O-])cc(C(F)(F)F)cc1[N+](=O)[O-] | inactive
CCCCOC(=O)c1ccccc1C(=O)O | inactive
CN1COCN(Cc2cnc(Cl)s2)C1=N[N+](=O)[O-] | inactive
CCCSP(=O)(OCC)Oc1ccc(Br)cc1Cl (stereo unspecified) | inactive
CN(C)NC(=O)CCC(=O)O | inactive
C[N+]1(C)CCCCC1 | inactive
CCCOc1nn(C(=O)NS(=O)(=O)c2ccccc2C(=O)OC)c(=O)n1C | inactive
COP(=O)(NC(C)=O)SC (stereo unspecified) | inactive
Cc1nn(-c2cc(NS(C)(=O)=O)c(Cl)cc2Cl)c(=O)n1C(F)F | inactive
CN(C)[C@@H]1C(=O)C(C(N)=O)=C(O)[C@@]2(O)C(=O)C3=C(O)c4c(O)cccc4[C@@](C)(O)[C@H]3[C@H](O)[C@@H]12 | inactive
COc1cccc(C(=O)NN(C(=O)c2cc(C)cc(C)c2)C(C)(C)C)c1C | inactive

— PubChem BioAssay (EPA / NIEHS)
